Data: PubChem BioAssay (NCI)
About 83,000 compounds went through this panel and 20% of them were active in at least one assay; those are over-represented in the sample as a whole.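 Cell lines were cultured in 96-well plates, exposed to a single compound concentration, and assessed for percent growth 48 hours later.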 Unmarked numbers belong to inactive results. The source made the active and inactive calls. Rule for the calls: active = growth percent below 10; inactive = the rest.

Tested on: HL-60(TB) leukemia
Assay: NCI-60 one-dose screen, 48 h (100 = growth as untreated, 0 = no growth, -100 = all killed)
Conditions: 10 µM unless noted

Row | SMILES | growth
1 | Cc1ccc(NC(=O)c2sc3nc4c(cc3c2N)C(=O)CCC4)cc1 | 110%
2 | COc1nc2c(c(=O)n1C)CN(Cc1ccccc1)C=N2 | 92.9%
3 | Cc1nc(Nc2ccc(S(=O)(=O)Nc3cc(C)on3)cc2)c2ccccc2n1 | 101%
4 | Cc1ccc(NC(=O)c2[nH]c(SCCN(C)C)nc2-c2ccc(F)cc2)cc1Nc1ccc2ncn(C)c(=O)c2c1 | 19.3%
5 | O=C(Nc1cccc2c1C(=O)c1cccc(Nc3cccc4c3C(=O)c3cccc(NC(=O)c5ccccc5)c3C4=O)c1C2=O)c1ccccc1 | 118%
6 | O=C1c2cc3c(cc2-c2c1c1ccc(Cl)cc1c(=O)n2CCCN1CCOCC1)OCO3 | 16.7%
7 | COc1ccc(/C=C2\Oc3cc(OCCCN4CCCC4)ccc3C2=O)c(OC)c1 | 96.2%
8 | CC1=C(C(=O)Nc2ccc(F)cc2)C(c2ccccc2)C2=C(CC(C)(C)CC2=O)N1 (stereo not given) | 76%
9 | COc1cc2c(cc1OCCCCCOc1ccc(-n3c(C)nc4ccccc4c3=O)cc1)N=C[C@@H]1CCCN1C2=O | -33.8% (active)
10 | COc1ccc(/C=C\C(=O)/C=C/c2ccc(OC)cc2)cc1 | 50.2%
11 | CC1=CC(=Nc2ccc(N(C)C)cc2)C=C(C)C1=O | 42.8%
12 | c1ccc2nc(N/N=C3\CCCCC3C3CCCCC3)ccc2c1 (stereo not given) | -19.7% (active)
13 | COC(=O)/C=C1\S/C(=N\NC(=O)c2cc3ccc2/C=C\c2ccc(cc2)/C=C\3)N(Cc2ccccc2)C1=O | -5.46% (active)
14 | Cc1ccc2c(c1)O/C(=C\c1ccc([N+](=O)[O-])o1)C2=O | 17.2%
15 | COC(=O)c1cc([N+](=O)[O-])cc([N+](=O)[O-])c1Cl | 55.4%
16 | O=C(Nc1ncc(Cc2cccc(C(F)(F)F)c2)s1)c1ccc2c(c1)OCCO2 | -46.6% (active)
17 | CCc1c(Nc2ccc(C)cc2)[nH]c(N)nc1=S | 99.8%
18 | Cc1ccc(Nc2cc(Cl)c([N+](=O)[O-])cc2[N+](=O)[O-])cc1 | 6.39% (active)
19 | Cn1c(NCCc2ccc(O)c(O)c2)nc2c1c(=O)n(Cc1ccc(Cl)cc1)c(=O)n2C | 13.2%
20 | S=c1nc2[nH]c3ccccc3c2n[nH]1 | 148%

Row | SMILES | growth
21 | C=CCSc1nnc(COc2ccc3c(C)c(Cc4ccccc4)c(=O)oc3c2C)o1 | 96.1%
22 | C=C1CCC2C3(C)COC(c4cccc(Cl)c4)OC3CCC2(C)C1/C=C/C1=CCOC1=O (stereo not given) | 33.7%
23 | CCOC(=O)N1C/C(=C/c2ccc(Cl)cc2)C(=O)/C(=C/c2ccc(Cl)cc2)C1 | 61.5%
24 | Cc1cccc(C(=O)O)n1 | 78.1%
25 | CCC(C)(C)C(=O)O[C@H]1C[C@@H](C)C=C2C=C[C@H](C)[C@H](CC[C@@H]3CC(SCCN)CC(=O)O3)[C@H]21 (stereo not given in full) | 37.6%
26 | O/N=C1\c2ccccc2-c2ccc(F)cc21 | 92.3%
27 | CC(C)Cn1cnc2c(=O)[nH]c(N)nc21 | 63.8%
28 | Cc1ccc(C(=O)/C=C/c2ccccc2)s1 | 97.1%
29 | O=[N+]([O-])c1cc(Br)cc2c1[nH]c1ccc(Br)cc12 | 85%
30 | COc1cc2oc(-c3cccc(C(=O)Nc4ccc(C#N)cc4)c3)cc(=O)c2c(O)c1OC | 136%
31 | CCOC(=O)C1=C(C)N=C2Sc3cccc(OC)c3N2[C@H]1c1ccccn1 | 105%
32 | COC(=O)/C=C1/CCCCC1(C)C(=O)OC (stereo not given) | 102%
33 | CC[C@H](C)[C@H](N)C(=O)O | 115%
34 | Cn1cc(-c2csc(-c3cn(C)c4ccccc34)n2)c2cnccc21 | -41.4% (active)
35 | CC1OC(C(=O)N2CCN(CCO)CC2)CC1COC1CCCCC1 (stereo not given) | 98.3% [50 µM]
36 | CCN(CC)CC[n+]1cc2cc(OC)c(OC)cc2c2ccc3cc4c(cc3c21)OCO4 | -33.5% (active)
37 | CS(=O)(=O)Nc1cncc(-c2ccc3ncnc(Nc4cncc(Cl)c4)c3c2)c1 | 71.5%
38 | O=C(Nc1ccc2c(c1)OCO2)C(=O)c1c[nH]c2cc(F)ccc12 | 53.5%
39 | COc1ccc(C2C3=C(COC3=O)N(CCO)c3cc4c(cc32)CCC4)cc1OC (stereo not given) | 0.0588% (active)
40 | O=C(CCN1CCCCC1)c1ccc2ccccc2c1 | 112%
